Assay results from PubChem BioAssay AID1508601 (ICCB-Longwood Screening Facility, Harvard Medical School, 2020).
Out of some 5,700 compounds screened, about 85 (1%) were called active. No stated cut-off is given here; in the data, active means p53-positive nuclei above about 36% (passing the limit was not always enough); inactive means the rest. Only a selection was taken, and actives are over-represented in it overall.

How the values were obtained:
[1] = p53 stabilisation in HPV-positive human cells, imaging, p53-positive nuclei imaging, 24 h, 48 h (AID 1508601); settings: 24/48 h
[2] = biological target: Cellular tumor antigen p53 (Homo sapiens) (UniProt P04637); test: as above; settings: 24/48 h, stronger effect = higher value
[3] = measured here: cell number at 24 h, concentration not given here
[4] = measured here: cell number at 48 h, concentration not given here
[5] = measured here: p53 positive nuclei at 24 h, concentration not given here
[6] = measured here: cell number at 24 h, Library stock concentration: 10 mM
[7] = measured here: cell number at 48 h, Library stock concentration: 10 mM
[8] = Library stock concentration: 10 mM
[9] = measured here: p53 positive nuclei at 24 h, Library stock concentration: 10 mM
[10] = measured here: cell number at 24 h, Library stock concentration: 3.33 mM
[11] = measured here: cell number at 48 h, Library stock concentration: 3.33 mM
[12] = Library stock concentration: 3.33 mM
[13] = measured here: p53 positive nuclei at 24 h, Library stock concentration: 3.33 mM

Sequence of Cellular tumor antigen p53 (Homo sapiens) (P04637 whole entry, looked up): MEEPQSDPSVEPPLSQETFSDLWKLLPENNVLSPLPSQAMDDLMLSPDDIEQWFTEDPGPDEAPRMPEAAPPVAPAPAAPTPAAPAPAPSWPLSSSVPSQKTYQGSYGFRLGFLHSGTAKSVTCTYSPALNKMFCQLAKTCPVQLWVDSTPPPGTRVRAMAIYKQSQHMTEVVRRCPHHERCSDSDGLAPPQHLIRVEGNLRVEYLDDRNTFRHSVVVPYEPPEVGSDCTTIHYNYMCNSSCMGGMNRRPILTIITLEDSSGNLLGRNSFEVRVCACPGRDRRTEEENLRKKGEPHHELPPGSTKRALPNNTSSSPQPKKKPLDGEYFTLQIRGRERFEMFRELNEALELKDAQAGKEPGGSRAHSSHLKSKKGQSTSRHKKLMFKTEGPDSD

Q: With O=C(Nc1ccc2nccnc2c1)c1csc(Cc2ccccc2)n1 as the molecule, how does the nuclei count, normalised [1, 3] read?
A: 101%

Q: And the nuclei count, normalised [1, 4]?
A: 102%

Q: And the p53-positive nuclei, normalised ([2]; concentration not given here)?
A: 0.478% (inactive)

Q: What about the p53-positive nuclei, normalised [2, 5] of the same molecule?
A: 0.426%

Q: Which results are given for O=C(O)CCCCCCCCCCCNC(=O)NC12CC3CC(CC(C3)C1)C2?
A: nuclei count, normalised ([1]; measured here: cell number at 24 h, Library stock concentration: 46 uM): 111%; nuclei count, normalised ([1]; measured here: cell number at 24 h, Library stock concentration: 278 uM): 105%; nuclei count, normalised ([1]; measured here: cell number at 24 h, Library stock concentration: 1.67 mM): 106%; nuclei count, normalised [1, 6]: 101%; nuclei count, normalised [1, 3]: 106%; nuclei count, normalised ([1]; measured here: cell number at 48 h, Library stock concentration: 46 uM): 111%; nuclei count, normalised ([1]; measured here: cell number at 48 h, Library stock concentration: 278 uM): 105%; nuclei count, normalised ([1]; measured here: cell number at 48 h, Library stock concentration: 1.67 mM): 103%; nuclei count, normalised [1, 7]: 101%; nuclei count, normalised [1, 4]: 113%; p53-positive nuclei, normalised ([2]; Library stock concentration: 46 uM): -0.188% (inactive); p53-positive nuclei, normalised ([2]; Library stock concentration: 278 uM): 0.036% (inactive); p53-positive nuclei, normalised ([2]; Library stock concentration: 1.67 mM): 0.0433% (inactive); p53-positive nuclei, normalised [2, 8]: 0.0468% (inactive); p53-positive nuclei, normalised ([2]; concentration not given here): -0.166% (inactive); p53-positive nuclei, normalised ([2]; measured here: p53 positive nuclei at 24 h, Library stock concentration: 46 uM): -0.135%; p53-positive nuclei, normalised ([2]; measured here: p53 positive nuclei at 24 h, Library stock concentration: 278 uM): -0.135%; p53-positive nuclei, normalised ([2]; measured here: p53 positive nuclei at 24 h, Library stock concentration: 1.67 mM): 0.0415%; p53-positive nuclei, normalised [2, 9]: -0.0737%; p53-positive nuclei, normalised [2, 5]: -0.144%

Q: What does the source list for COC(=O)C=CC(=O)N(O)CCCCNCc1ccc(COC(=O)Nc2cccc3ccccc23)cc1?
A: nuclei count, normalised ([1]; measured here: cell number at 24 h, Library stock concentration: 80 uM): 119%; nuclei count, normalised ([1]; measured here: cell number at 24 h, Library stock concentration: 400 uM): 118%; nuclei count, normalised ([1]; measured here: cell number at 24 h, Library stock concentration: 2 mM): 116%; nuclei count, normalised [1, 6]: 97.3%; nuclei count, normalised ([1]; measured here: cell number at 48 h, Library stock concentration: 80 uM): 112%; nuclei count, normalised ([1]; measured here: cell number at 48 h, Library stock concentration: 400 uM): 113%; nuclei count, normalised ([1]; measured here: cell number at 48 h, Library stock concentration: 2 mM): 110%; nuclei count, normalised [1, 7]: 92.8%; p53-positive nuclei, normalised ([2]; Library stock concentration: 80 uM): -0.786% (inactive); p53-positive nuclei, normalised ([2]; Library stock concentration: 400 uM): -0.552% (inactive); p53-positive nuclei, normalised ([2]; Library stock concentration: 2 mM): -0.616% (inactive); p53-positive nuclei, normalised [2, 8]: -0.57% (inactive); p53-positive nuclei, normalised ([2]; measured here: p53 positive nuclei at 24 h, Library stock concentration: 80 uM): -0.122%; p53-positive nuclei, normalised ([2]; measured here: p53 positive nuclei at 24 h, Library stock concentration: 400 uM): -0.0743%; p53-positive nuclei, normalised ([2]; measured here: p53 positive nuclei at 24 h, Library stock concentration: 2 mM): -0.0278%; p53-positive nuclei, normalised [2, 9]: -0.0473%

Q: Which results are given for CC(=O)OC1C(=O)[C@]2(C)C(O)CC3OC[C@@]3(OC(C)=O)C2C(OC(=O)c2ccccc2)[C@]2(O)CC(OC(=O)C(O)C(NC(=O)c3ccccc3)c3ccccc3)C(C)=C1C2(C)C (stereo partly specified)?
A: nuclei count, normalised ([1]; measured here: cell number at 24 h, Library stock concentration: 500 nM): 124%; nuclei count, normalised ([1]; measured here: cell number at 24 h, Library stock concentration: 1.5 uM): 89.9%; nuclei count, normalised ([1]; measured here: cell number at 24 h, Library stock concentration: 4.6 uM): 58.2%; nuclei count, normalised ([1]; measured here: cell number at 24 h, Library stock concentration: 13.7 uM): 49%; nuclei count, normalised ([1]; measured here: cell number at 24 h, Library stock concentration: 41 uM): 47.4%; nuclei count, normalised ([1]; measured here: cell number at 24 h, Library stock concentration: 123 uM): 43.5%; nuclei count, normalised ([1]; measured here: cell number at 24 h, Library stock concentration: 370 uM): 42%; nuclei count, normalised ([1]; measured here: cell number at 24 h, Library stock concentration: 1.111 mM): 43.9%; nuclei count, normalised [1, 10]: 33.4%; nuclei count, normalised ([1]; measured here: cell number at 24 h, Library stock concentration: 3.333 mM): 39.5%; nuclei count, normalised [1, 6]: 44%; nuclei count, normalised ([1]; measured here: cell number at 48 h, Library stock concentration: 500 nM): 119%; nuclei count, normalised ([1]; measured here: cell number at 48 h, Library stock concentration: 1.5 uM): 71.2%; nuclei count, normalised ([1]; measured here: cell number at 48 h, Library stock concentration: 4.6 uM): 36.2%; nuclei count, normalised ([1]; measured here: cell number at 48 h, Library stock concentration: 13.7 uM): 29.7%; nuclei count, normalised ([1]; measured here: cell number at 48 h, Library stock concentration: 41 uM): 28.6%; nuclei count, normalised ([1]; measured here: cell number at 48 h, Library stock concentration: 123 uM): 29.2%; nuclei count, normalised ([1]; measured here: cell number at 48 h, Library stock concentration: 370 uM): 26.7%; nuclei count, normalised ([1]; measured here: cell number at 48 h, Library stock concentration: 1.111 mM): 28.6%; nuclei count, normalised [1, 11]: 27.2%; nuclei count, normalised ([1]; measured here: cell number at 48 h, Library stock concentration: 3.333 mM): 26.4%; nuclei count, normalised [1, 7]: 28.4%; p53-positive nuclei, normalised ([2]; Library stock concentration: 500 nM): 0.615% (inactive); p53-positive nuclei, normalised ([2]; Library stock concentration: 1.5 uM): 7.83% (inactive); p53-positive nuclei, normalised ([2]; Library stock concentration: 4.6 uM): 11.3% (inactive); p53-positive nuclei, normalised ([2]; Library stock concentration: 13.7 uM): 5.37% (inactive); p53-positive nuclei, normalised ([2]; Library stock concentration: 41 uM): 2.36% (inactive); p53-positive nuclei, normalised ([2]; Library stock concentration: 123 uM): 1.56% (inactive); p53-positive nuclei, normalised ([2]; Library stock concentration: 370 uM): 0.755% (inactive); p53-positive nuclei, normalised ([2]; Library stock concentration: 1.111 mM): 1.14% (inactive); p53-positive nuclei, normalised [2, 12]: -0.197% (inactive); p53-positive nuclei, normalised ([2]; Library stock concentration: 3.333 mM): 0.0812% (inactive); p53-positive nuclei, normalised [2, 8]: 0.227% (inactive); p53-positive nuclei, normalised ([2]; measured here: p53 positive nuclei at 24 h, Library stock concentration: 500 nM): -0.0449%; p53-positive nuclei, normalised ([2]; measured here: p53 positive nuclei at 24 h, Library stock concentration: 1.5 uM): 0.807%; p53-positive nuclei, normalised ([2]; measured here: p53 positive nuclei at 24 h, Library stock concentration: 4.6 uM): 1.13%; p53-positive nuclei, normalised ([2]; measured here: p53 positive nuclei at 24 h, Library stock concentration: 13.7 uM): -0.0184%; p53-positive nuclei, normalised ([2]; measured here: p53 positive nuclei at 24 h, Library stock concentration: 41 uM): 0.131%; p53-positive nuclei, normalised ([2]; measured here: p53 positive nuclei at 24 h, Library stock concentration: 123 uM): 0.31%; p53-positive nuclei, normalised ([2]; measured here: p53 positive nuclei at 24 h, Library stock concentration: 370 uM): 0.493%; p53-positive nuclei, normalised ([2]; measured here: p53 positive nuclei at 24 h, Library stock concentration: 1.111 mM): 0.16%; p53-positive nuclei, normalised [2, 13]: -0.232%; p53-positive nuclei, normalised ([2]; measured here: p53 positive nuclei at 24 h, Library stock concentration: 3.333 mM): 0.515%; p53-positive nuclei, normalised [2, 9]: 0.00376%

Q: For CN(C)Cc1ccc(S(=O)(=O)n2ccc(C=CC(=O)NO)c2)cc1, which nuclei count, normalised [1, 10] is on record?
A: 86.4%

Q: What about the nuclei count, normalised [1, 11] of the same molecule?
A: 84%

Q: What about the p53-positive nuclei, normalised [2, 12] of the same molecule?
A: 2.58% (inactive)

Q: What about the p53-positive nuclei, normalised [2, 13] of the same molecule?
A: 5%

Q: With Cc1[nH]c2ccccc2c1CCNCc1ccc(C=CC(=O)NO)cc1 as the molecule, how does the nuclei count, normalised [1, 10] read?
A: 37%

Q: What about the nuclei count, normalised [1, 11] of the same molecule?
A: 20.2%

Q: And the p53-positive nuclei, normalised [2, 12]?
A: 107% (active)

Q: And the p53-positive nuclei, normalised [2, 13]?
A: 92.9%

Q: For Cc1[nH]c2ccccc2c1CCNC(=O)c1cccs1, which nuclei count, normalised [1, 10] is on record?
A: 115%

Q: And the nuclei count, normalised [1, 11]?
A: 109%

Q: What about the p53-positive nuclei, normalised [2, 12] of the same molecule?
A: -0.163% (inactive)

Q: And the p53-positive nuclei, normalised [2, 13]?
A: -0.341%
